What all share (test): PBM; 200 nM protein, PBS
Holding throughout (details): dsDNA, one strand shown

For assay [1], the target named is HOXC10 (Homo sapiens, UniProt Q9NYD6 254-340).
Assay [2] deals with T1, PAX4 (Homo sapiens, UniProt O43316 9-242, R200K).
T1 sequence: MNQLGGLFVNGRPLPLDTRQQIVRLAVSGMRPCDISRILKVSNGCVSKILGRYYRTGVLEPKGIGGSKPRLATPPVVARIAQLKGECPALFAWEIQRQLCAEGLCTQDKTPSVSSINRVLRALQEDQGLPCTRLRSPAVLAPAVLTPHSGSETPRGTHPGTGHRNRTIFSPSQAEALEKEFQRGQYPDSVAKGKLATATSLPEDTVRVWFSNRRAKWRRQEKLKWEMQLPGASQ

The target in assay [3] is T2, PAX4 (Homo sapiens, UniProt O43316 9-242).
T2 sequence: T1 sequence with K192R

In assay [4] the target is T3, PAX4 (Homo sapiens, UniProt O43316 9-242, R200Q).
T3 sequence: T1 sequence with K192Q

Assay [5] concerns the target T4, PAX4 (Homo sapiens, UniProt O43316 9-242, F177V).
T4 sequence: T1 sequence with F169V, K192R

Assay [6] addresses HOXC10 (Homo sapiens, UniProt Q9NYD6 254-340, K271E).
Assay [7] deals with T5, PAX4 (Homo sapiens, UniProt O43316 9-242, F177Y).
T5 sequence: T1 sequence with F169Y, K192R

The target in assay [8] is T6, PAX4 (Homo sapiens, UniProt O43316 9-242, R227W).
T6 sequence: T1 sequence with K192R, R219W

Assay [9] deals with PRRX1 (Homo sapiens, UniProt P54821 80-166, F113S).
Chain of PRRX1 (Homo sapiens, UniProt P54821 80-166, F113S) (P54821 80-166 F113S): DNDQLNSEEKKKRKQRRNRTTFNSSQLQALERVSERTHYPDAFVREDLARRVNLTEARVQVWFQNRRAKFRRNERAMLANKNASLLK
Assay [10] deals with HOXD13 (Homo sapiens, UniProt P35453 263-343, T313R).
Chain of HOXD13 (Homo sapiens, UniProt P35453 263-343, T313R) (P35453 263-343 T313R): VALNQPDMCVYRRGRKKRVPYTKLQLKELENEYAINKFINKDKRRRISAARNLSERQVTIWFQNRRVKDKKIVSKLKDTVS
For assay [11], the target named is HOXD13 (Homo sapiens, UniProt P35453 263-343).
Chain of HOXD13 (Homo sapiens, UniProt P35453 263-343) (P35453 263-343): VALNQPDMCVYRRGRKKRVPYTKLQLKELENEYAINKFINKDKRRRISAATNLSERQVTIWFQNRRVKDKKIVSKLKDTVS
Assay [12] has as its target HOXD13 (Homo sapiens, UniProt P35453 263-343, T313A).
For assay [13], the target named is PRRX1 (Homo sapiens, UniProt P54821 80-166).
Chain of PRRX1 (Homo sapiens, UniProt P54821 80-166) (P54821 80-166): as the sequence (P54821 80-166 F113S) above, with S34F counted along it
In assay [14] the target is T7, NKX2-6 (Homo sapiens, UniProt A6NCS4 118-204).
T7 sequence: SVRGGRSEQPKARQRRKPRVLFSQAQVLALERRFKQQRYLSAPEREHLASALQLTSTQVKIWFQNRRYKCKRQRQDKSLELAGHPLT

Assay [15] deals with T8, NKX2-6 (Homo sapiens, UniProt A6NCS4 118-204, F151L).
T8 sequence: T7 sequence with F34L

Where a chain is given by its changes, count along the chain named.

Chain of HOXC10 (Homo sapiens, UniProt Q9NYD6 254-340) (Q9NYD6 254-340): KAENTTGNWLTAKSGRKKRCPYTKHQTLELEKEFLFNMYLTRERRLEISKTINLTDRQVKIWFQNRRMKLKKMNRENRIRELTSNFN
Chain of HOXC10 (Homo sapiens, UniProt Q9NYD6 254-340, K271E) (Q9NYD6 254-340 K271E): as the sequence (Q9NYD6 254-340) above, with K18E counted along it
Chain of HOXD13 (Homo sapiens, UniProt P35453 263-343, T313A) (P35453 263-343 T313A): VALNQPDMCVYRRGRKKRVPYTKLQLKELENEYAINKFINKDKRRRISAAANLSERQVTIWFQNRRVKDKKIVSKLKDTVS

For the sequence CCCCACCG, the binding signal with HOXC10 [1] is 10.2 upbm affinity estimate (log intensity, higher = more binding, comparable within an allelic series); with PAX4 [2], 9.41 upbm affinity estimate (log intensity, higher = more binding, comparable within an allelic series); with PAX4 [3], 9.56 upbm affinity estimate (log intensity, higher = more binding, comparable within an allelic series); in the assay with PAX4 [4], 9.46 upbm affinity estimate (log intensity, higher = more binding, comparable within an allelic series); with PAX4 [5] it was 9.14 upbm affinity estimate (log intensity, higher = more binding, comparable within an allelic series); with HOXC10 [6] it was 10.1 upbm affinity estimate (log intensity, higher = more binding, comparable within an allelic series). The binding signal is 9.27 upbm affinity estimate (log intensity, higher = more binding, comparable within an allelic series) in the assay with PAX4 [7] and 9.33 upbm affinity estimate (log intensity, higher = more binding, comparable within an allelic series) in the assay with PAX4 [8].
As for CTTTATGA, the binding signal was 12.2 upbm affinity estimate (log intensity, higher = more binding, comparable within an allelic series) in the assay with HOXC10 [1]; 10 upbm affinity estimate (log intensity, higher = more binding, comparable within an allelic series) with PRRX1 [9]; 10.5 upbm affinity estimate (log intensity, higher = more binding, comparable within an allelic series) with HOXD13 [10]; 11.8 upbm affinity estimate (log intensity, higher = more binding, comparable within an allelic series) with HOXD13 [11]; 11.6 upbm affinity estimate (log intensity, higher = more binding, comparable within an allelic series) in the assay with HOXC10 [6]; 11.5 upbm affinity estimate (log intensity, higher = more binding, comparable within an allelic series) with HOXD13 [12]. Further, in the assay with PRRX1 [13], the binding signal was 11.2 upbm affinity estimate (log intensity, higher = more binding, comparable within an allelic series).
In the case of GTCATGAA, the binding signal in the assay with HOXC10 [1] was 10.8 upbm affinity estimate (log intensity, higher = more binding, comparable within an allelic series).
Regarding AAATGGTA, the binding signal with HOXC10 [1] is 10.9 upbm affinity estimate (log intensity, higher = more binding, comparable within an allelic series).
Consider AATTGCAA, for which the binding signal is 11.1 upbm affinity estimate (log intensity, higher = more binding, comparable within an allelic series) with HOXC10 [1] and 11 upbm affinity estimate (log intensity, higher = more binding, comparable within an allelic series) with HOXC10 [6].
Consider CCGAAGGA, for which the binding signal is 10 upbm affinity estimate (log intensity, higher = more binding, comparable within an allelic series) with HOXC10 [1] and 9.98 upbm affinity estimate (log intensity, higher = more binding, comparable within an allelic series) with HOXC10 [6].
As to CTCTCCGA, the binding signal was 9.99 upbm affinity estimate (log intensity, higher = more binding, comparable within an allelic series) in the assay with HOXC10 [1] and 9.97 upbm affinity estimate (log intensity, higher = more binding, comparable within an allelic series) in the assay with HOXC10 [6].
Consider GAAGCTGC, for which the binding signal in the assay with HOXC10 [1] is 10.1 upbm affinity estimate (log intensity, higher = more binding, comparable within an allelic series); with HOXC10 [6] it was 10 upbm affinity estimate (log intensity, higher = more binding, comparable within an allelic series).
For AATGCTAT, the binding signal in the assay with HOXC10 [1] was 11 upbm affinity estimate (log intensity, higher = more binding, comparable within an allelic series); with HOXC10 [6], 10.9 upbm affinity estimate (log intensity, higher = more binding, comparable within an allelic series).
Turning to ATAAAGAT, the binding signal in the assay with HOXC10 [1] was 11.6 upbm affinity estimate (log intensity, higher = more binding, comparable within an allelic series); with HOXC10 [6] it was 11.1 upbm affinity estimate (log intensity, higher = more binding, comparable within an allelic series).
As to CGGCCCCG, the binding signal with HOXC10 [1] was 10.2 upbm affinity estimate (log intensity, higher = more binding, comparable within an allelic series); with HOXC10 [6], 10.1 upbm affinity estimate (log intensity, higher = more binding, comparable within an allelic series).
As to ATAAAAAG, the binding signal was 12.1 upbm affinity estimate (log intensity, higher = more binding, comparable within an allelic series) in the assay with HOXC10 [1] and 11.5 upbm affinity estimate (log intensity, higher = more binding, comparable within an allelic series) with HOXC10 [6].
As to GACGATTA, the binding signal with HOXC10 [1] was 11.2 upbm affinity estimate (log intensity, higher = more binding, comparable within an allelic series); with HOXC10 [6] it was 11.1 upbm affinity estimate (log intensity, higher = more binding, comparable within an allelic series).
Take GTCCCGCA: the binding signal was 10.1 upbm affinity estimate (log intensity, higher = more binding, comparable within an allelic series) in the assay with HOXC10 [1]; 9.41 upbm affinity estimate (log intensity, higher = more binding, comparable within an allelic series) in the assay with NKX2-6 [14]; 10.1 upbm affinity estimate (log intensity, higher = more binding, comparable within an allelic series) with HOXC10 [6]; 9.36 upbm affinity estimate (log intensity, higher = more binding, comparable within an allelic series) with NKX2-6 [15].
Regarding CACTGACG, the binding signal with HOXC10 [1] was 10 upbm affinity estimate (log intensity, higher = more binding, comparable within an allelic series); with HOXC10 [6], 10.1 upbm affinity estimate (log intensity, higher = more binding, comparable within an allelic series).
Regarding CGCTGGGC, the binding signal with HOXC10 [1] was 10 upbm affinity estimate (log intensity, higher = more binding, comparable within an allelic series); with NKX2-6 [14], 9.13 upbm affinity estimate (log intensity, higher = more binding, comparable within an allelic series); with HOXC10 [6], 9.98 upbm affinity estimate (log intensity, higher = more binding, comparable within an allelic series); in the assay with NKX2-6 [15], 9.22 upbm affinity estimate (log intensity, higher = more binding, comparable within an allelic series).
